Screens from PubChem BioAssay.
GDH-TPI counter = GDH-TPI coupled enzyme inhibition counter-screen. GDH-TPI coupled enzyme counterscreen, NADH absorbance. inhibition, % at 4.8 µM. actives 1.2% (n = 360,000); in the data active means inhibition above about 30%
Mtb bLac sens = beta-lactam sensitization of Mtb H37Rv; M. tuberculosis H37Rv growth with meropenem, percent inhibition; inhibition, % at 25 µM; actives 0.27% (n = 330,000); call rule not given here;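 further: growth measured after seven days incubation then overnight dye step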
UGM FP inh = inhibitors of M. tuberculosis UDP-galactopyranose mutase; purified UGM, fluorescence polarization probe displacement; actives 0.06% (n = 320,000); inhibition, % at 10 µM; AID 504406; in the data active means inhibition above about 10%, passing the limit was not always enough; inconclusive means no clear call, values can overlap the other calls
RecA intein inh = Mtb RecA intein splicing inhibition | cell-free RecA intein splicing, fluorescence | P9WHJ3 | actives 0.75% (n = 290,000) | inhibition, % (test concentration not listed) | AID 2221; in the data active means inhibition above about 30%; inconclusive means no clear call, values can overlap the other calls
Rv3671c inh = Rv3671c (M. tuberculosis) protease inhibition; P9WHR9; inhibition, % at 5.96 µM; actives 0.048% (n = 320,000); AID 2606; in the data active means inhibition above about 38%;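 further: extracellular domain of Rv3671c used as enzyme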
Target sequence (P9WHR9 whole entry, looked up, the tested form may be a part): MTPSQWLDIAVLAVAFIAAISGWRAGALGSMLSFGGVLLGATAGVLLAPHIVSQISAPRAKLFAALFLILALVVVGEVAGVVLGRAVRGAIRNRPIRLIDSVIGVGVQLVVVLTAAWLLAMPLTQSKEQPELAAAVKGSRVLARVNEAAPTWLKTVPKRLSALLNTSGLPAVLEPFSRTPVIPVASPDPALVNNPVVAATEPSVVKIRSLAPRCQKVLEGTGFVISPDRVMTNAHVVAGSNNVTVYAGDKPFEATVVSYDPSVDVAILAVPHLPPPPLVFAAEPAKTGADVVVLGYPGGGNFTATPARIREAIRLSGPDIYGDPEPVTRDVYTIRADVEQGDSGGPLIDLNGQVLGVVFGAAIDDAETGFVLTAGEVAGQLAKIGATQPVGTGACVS
Mtb FBA inh = inhibitors of M. tuberculosis fructose-bisphosphate aldolase; inhibition, % at 1 µM; AID 588726; P9WQA3; actives 2.3% (n = 360,000); purified M. tuberculosis FBA, fluorescence read-out; in the data active means inhibition above about 27%
Hits are given with their value; 0 = inactive; ? = inconclusive; - = no result given; + = active, no number. Hits are enriched below; roughly 4% of the tested compounds scored in any of these assays.

SMILES	GDH-TPI counter	Mtb bLac sens	UGM FP inh	RecA intein inh	Rv3671c inh	Mtb FBA inh
Cc1cc2cc3c(=O)[nH]c(=O)nc-3n(CC(O)C(O)C(O)CO)c2cc1C (stereo unspecified)	0	-	-	-	-	149
O=C(CSc1cccc2cccnc12)N/N=C/c1ccc(O)cc1	47	0	0	0	0	0
COc1cccc(NC(=O)c2ccc(OC(F)(F)F)cc2)c1	0	0	0	0	0	0
COc1cc(/C=N/NC(=O)c2cc(-c3cccc(OC(C)C)c3)nc3ccccc23)ccc1O	61	0	0	0	0	0
CC(C)(C)c1ccc(C(=O)O[C@H]2[C@H](Cc3ccccc3)NS(=O)(=O)[C@H]3C[C@@H]4C=C[C@]23O4)cc1	0	0	0	-	0	0
Cc1ccc(C)c(NC(=O)CN(C)C(=O)c2ccccc2OCc2ccccc2Cl)c1	0	0	0	0	0	0
CCC(=O)Nc1c(C)nn(-c2ccc(C)c(C)c2)c1C	0	0	0	0	0	0
O=C1N/C(=N/O)S/C1=C/c1cccc([N+](=O)[O-])c1	0	0	0	0	0	0
Cc1ccc2nc(-c3cccc(S(=O)(=O)N(C)C)c3)cn2c1	0	0	0	0	0	0
CC(=O)Nc1cccc(-c2cc(C)c3cc4c(cc3n2)OCO4)c1	32.0	-	-	0	-	0
Cc1cccc(NC(=S)N(Cc2ccco2)C(C)c2cccs2)c1 (stereo unspecified)	0	0	0	0	0	0
COc1ccccc1/C=C/C=N/NC(=O)c1cccs1	45	0	0	0	0	0
COc1ccc(C2CC(c3ccccc3)=NN2c2ccc(C(N)=O)cc2)cc1 (stereo unspecified)	0	0	0	0	0	+
Cc1cc(=O)oc2cc(OCC(=O)N3CCOCC3)ccc12	0	-	-	0	-	0
CCOC(=O)CSc1ccc(-c2nc3cc(C)c(C)cc3[nH]2)cn1	0	0	0	0	0	0
COc1ccc(NC(=O)c2cccc3cccnc23)cc1S(N)(=O)=O	0	0	0	0	0	0
Cn1c(=O)n(C)c2cc(/C=N/NC(=S)NCc3ccccc3)ccc21	34	0	0	0	0	0
O=[N+]([O-])c1ccc(Sc2nnnn2-c2ccccc2)nc1	-	-	-	58	-	-
Cc1cc(=O)n(C(C)(C)C)c(=O)n1Cc1ccccc1	0	0	0	0	0	0
O=C(O)c1cc(-c2ccc(Cl)s2)nc2ccccc12	0	0	0	0	0	159
Cc1oc2c(CN3CCCCC3)c(O)ccc2c(=O)c1-c1ccc(Br)cc1	33	0	0	0	0	130
COCCCNC(=O)Cn1cc(/C=C(\C#N)C(=O)NC2CCCC2)c2ccccc21	33	0	0	0	0	0
COc1ccc2cc3cc(C(=O)Nc4ccc5c(c4)OCCO5)oc3nc2c1	43.0	0	0	0	0	0
CCOC(=O)c1c(N)n(-c2ccc(N)cc2)c2nc3ccccc3nc12	0	0	0	0	0	0
Cc1ccc([N+](=O)[O-])c(NC(=O)COC(=O)CCNS(=O)(=O)c2cccs2)c1C	0	-	-	-	-	0
SMILES	GDH-TPI counter	Mtb bLac sens	UGM FP inh	RecA intein inh	Rv3671c inh	Mtb FBA inh
O=C(N/N=C/c1ccco1)c1cc(-c2cccc(Br)c2)nc2ccccc12	41	0	0	0	0	0
C=CCn1c(C)cc(C(=O)COC(=O)c2cncc(Br)c2)c1C	0	0	0	-	0	0
COc1cc(C2Nc3ccccc3NC3=C2C(=O)CC(c2ccc(OC)c(OC)c2)C3)ccc1O (stereo unspecified)	44	0	0	0	0	0
Cc1cc(Sc2nnc(N)s2)c2ccccc2n1	0	0	0	0	0	0
Cc1ccc(C(c2nnnn2C(C)(C)C)N(Cc2ccco2)Cc2cccs2)cc1 (stereo unspecified)	0	0	0	0	0	36.3
COc1cc(C(=O)N/C(=C\c2cn(C)c3ccccc23)C(=O)NCCCN2CCOCC2)cc(OC)c1OC	0	0	0	0	0	0
Cn1c(=O)c2c(nc(N/N=C/c3ccncc3)n2Cc2ccccc2)n(C)c1=O	59	0	0	0	0	0
CCC1=[N+](CC(=O)c2ccc(C)cc2)CCn2cccc21	35	0	0	-	0	0
COC(=O)N/N=C/c1ccc(-c2cc(Cl)cc(Cl)c2)o1	45.8	0	0	0	0	0
O=C(NC1CC1)c1cc(-c2ccco2)nc2ccccc12	0	-	-	0	-	63.0
COc1ccccc1-c1c(C)oc2c(CN3CCCCC3C)c(O)ccc2c1=O (stereo unspecified)	0	0	0	0	0	145
O=C(Nc1nc2cc3c(cc2s1)OCO3)c1ccco1	35	-	-	0	-	0
Cc1ccc(-n2nc3c(=O)n(CCCC(=O)NCc4ccccc4Cl)nc(C)c3c2C)cc1	0	0	0	0	0	0
COC(=O)[C@]1(C)N[C@H](CN(C)C(=O)C2CCCCC2)[C@@H]2C(=O)N(C)C(=O)[C@@H]21	0	0	-	-	0	0
Cc1cccc(-c2cccc3nccn23)c1	0	-	-	-	-	+
Fc1ccc(-c2ccc(/C=N\n3cnnc3)o2)cc1Cl	41.9	0	0	0	0	0
CNc1cncc(-c2cccnc2)n1	0	-	-	-	-	+
O=C(CCc1nc(-c2ccccc2)no1)NCc1ccccc1CN1CCOCC1	0	0	0	-	0	0
COc1cc(/C=C2\SC(N3CCCCC3)=NC2=O)cc(OC)c1OC	32.6	0	0	0	0	0
Cc1oc2c(CN3CCCCC3C)c(O)ccc2c(=O)c1-c1ccccc1 (stereo unspecified)	0	0	0	0	0	174
O=C(O)c1ccccc1NC(=O)c1cc2ccccc2oc1=O	50	0	0	0	-	0
Cc1ccc(-c2nc3ccccc3n2C)o1	0	0	0	0	0	0
COc1cc(N=C2C(=O)N3c4c(cccc42)C(C)=CC3(C)C)cc(OC)c1	0	0	0	0	0	0
CC1CCCCC1NC(=O)NC(=O)CCl (stereo unspecified)	0	0	0	34	0	0
COc1ccc(-c2nc3cc([N+](=O)[O-])ccc3o2)cc1	0	0	0	0	0	0
SMILES	GDH-TPI counter	Mtb bLac sens	UGM FP inh	RecA intein inh	Rv3671c inh	Mtb FBA inh
COC(=O)C1=C(C)NC(C)=C(C(=O)OC)C1C(=O)OCC(=O)N1CCCCC1C (stereo unspecified)	0	-	-	-	-	0
COc1ccccc1C1C(C(=O)c2cc3ccccc3o2)=C(O)C(=O)N1c1cc(C)on1 (stereo unspecified)	31	0	0	0	0	0
O=C1N/C(=N/S(=O)(=O)c2ccccc2)S/C1=C/c1cccnc1	33	0	0	0	0	0
COCCNC(=O)Cn1cc(/C=C(\C#N)C(=O)NC2CC2)c2ccccc21	0	0	0	0	0	0
Cc1ccc(-n2c(N)c(C(=O)Nc3ccccc3F)sc2=S)cc1C	33	0	0	0	0	0
Cc1cccc(-c2nc(S(=O)(=O)c3ccc(F)cc3)c(NCCCN3CCOCC3)o2)c1	0	0	0	0	0	0
